The panel holds about 83,000 compounds, 20% with a hit somewhere; the sample as a whole holds those more often.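 Single-dose data. Exposure time 48 hours. Values below 10 considered active.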 Unmarked numbers belong to inactive results. Activity calls are given as the source filed them.
Each compound was assayed on MCF7 breast (assay: NCI-60 one-dose screen, 48 h (100 = growth as untreated, 0 = no growth, -100 = all killed)). Settings: 10 µM unless noted.
Method: Growth inhibition of the MCF7 human tumor cell line is measured as a screen for anti-cancer activity. Cells are grown in 96 well plates and exposed to the test compound for 48 hours. Compounds are tested at a single concentration, which is 10^-5 M for most compounds. The reported endpoint is percent growth (GI% or GIPRCNT), where numbers from 0 - 100% represent growth inhibition, and numbers from -100% - 0 represent cell death. For example, a value of 40 represents 60% growth inhibition. A value of 0 means no net growth occurred over the course of the experiment. A value of -40 indicates 40% of cells at the beginning of the experiment died by the end of the experiment. A value of -100 means all cells are dead at the end of the experiment.
NCI-60 Human Tumor Cell Lines Screen was performed using the standard one-dose NCI protocol, which is described in more detail at https://dtp.cancer.gov/discovery_development/nci-60/default.htm.
Compounds with GIPRCNT values below 10 were considered active. Activity score was based on GIPRCNT using the following formula: […]
Score is 0 for GIPRCNT values of 100 or above, 50 for GIPRCNT values of 0, and 100 for GIPRCNT values of -100.
Work on `CSc1ccc(C(=NNS(=O)(=O)c2ccc(C)cc2)c2ccc(Cl)cc2)cc1` yielded a growth of 88.2%. With `CC1=C(C)C(=O)C(Nc2ccc3c(c2)OCCO3)=C(Br)C1=O` the growth was 78.2%. In the case of `C[C@@H]1OCC2(CCN(c3cnc(C(=O)Nc4cc(F)cc5cccnc45)cn3)CC2)[C@@H]1N`, the growth is reported as 2.1% (active). In the case of `CCOc1cccc(/C(N)=N/C(N)=N/c2nc3ccccc3s2)c1`, the growth is reported as 72.6%. With `CCCCCCOC(=O)c1cc(-c2ccc(F)cc2)nc2ccccc12` the growth was 91.5%. `CCCN1C=C/C(=C\C(=O)n2ccc3ccccc32)c2ccccc21` was tested, and the growth was 64.5%. `CCN(CC)CCOc1ccc(C(=C(C)Cc2ccc(OC)cc2)c2ccc(OCCN(CC)CC)cc2)cc1` was tested, and the growth was -33.8% (active). Compound `CN1CCN(Cc2ccc(/C=N/Nc3ccnc4cc(Cl)ccc34)cc2)CC1` has a growth of 54.7%. In the case of `Cc1ccc(S(=O)(=O)NCCCNc2nccc(-c3[nH]c(-c4ccccc4)nc3-c3ccc(F)c(O)c3)n2)cc1`, the growth is reported as 73.5%. `CN1CCN(c2ccc(Nc3nc(NCCNS(=O)(=O)c4ccccc4)c4sccc4n3)cc2)CC1` showed a growth of 92.1%. With `Brc1ccc(-c2cc(-c3ccc4c(c3)OCCO4)n[nH]2)s1` the growth was 7.62% (active). For `NC1[C@H]2CN(c3cnc(C(=O)Nc4cc(F)cc5cccnc45)cn3)C[C@@H]12` (stereo not given in full), the growth was 6.12% (active). With `Cc1ccc(C(=O)CSc2nnc(-c3ccc(-c4ccc(Cl)cc4)nc3C)o2)cc1` the growth was 81%. `COc1cc(NC(=O)Nc2cccc(-c3cc(=O)c4c(OC)c(OC)c(OC)cc4o3)c2)cc(OC)c1OC` was tested, and the growth was 40.7%. With `N#Cc1cnc2ccc(-c3cnc4n[nH]nc4c3)cc2c1N1CCc2cc(F)c(Cl)cc21` the growth was 8.34% (active). Compound `C#CCOc1ccccc1/C=N/Nc1nc(-c2ccc(Cl)cc2)cs1` has a growth of 77.5%. For `CCNC(=O)Oc1ccc(/C(=C(/C)c2ccc(Cl)cc2)c2ccc(OCCN3CCCCCC3)cc2)cc1`, the growth was -37.8% (active). Work on `CC1(C)CC[C@]2(C(=O)O)CC[C@]3(C)C(=CC[C@@H]4[C@@]5(C)CC[C@H](NOCCCN)C(C)(C)[C@@H]5CC[C@]43C)[C@@H]2C1` yielded a growth of 68.2%. Work on `CCOP(=O)(OCC)OC[C@]12CCC(C)(C)C[C@H]1C1=CC[C@@H]3[C@@]4(C)CC[C@H](OP(=O)(OCC)OCC)C(C)(C)[C@@H]4CC[C@@]3(C)[C@]1(C)CC2` yielded a growth of 28.1%. With `CCCCCCCCCCCC(=O)NC(C)(C)C(=O)N1CCCC1C(=O)NC(C)(C)C(=O)NC(C)(C)C(=O)N1CCCC1C(=O)NC(C)(C)C(=O)NC(C)(C)C(=O)N1CCCC1C(=O)NC(C)C(=O)NCCC(=O)NC(C)C(=O)NC(C)(C)C(=O)NC(C)(C)C(=O)NC(C)(C)C(=O)NCCC(=O)NC(C)(C)C(=O)NC(C)(C)C(=O)NC(C)(C)C(=O)NC(C)C(=O)NCCC(=O)O` (stereo not given) the growth was -81.5% (active). `O=C(COc1ccc(/C=C2\C(=O)Nc3ccc(Cl)cc32)cc1)Nc1ccc(Cl)cc1` showed a growth of 56.3%. With `COc1ccc(/C=N\NC(=O)c2cnn(CC(O)c3ccccc3)c2N)cc1OCc1ccc(Cl)cc1` (stereo not given) the growth was 60.8%. `C=C(C)[C@@H]1CC[C@]2(COCCCNCCCN)CC[C@]3(C)[C@H](CC[C@@H]4[C@@]5(C)CC[C@H](O)C(C)(C)[C@@H]5CC[C@]43C)[C@@H]12` was tested, and the growth was -75.4% (active). Work on `O=C1[C@@H]2Cc3c([nH]c4ccccc34)[C@H](c3ccc(Cl)cc3)N2C(=O)CN1C1CCN(Cc2ccccc2)CC1` yielded a growth of 16.2%. With `CC(=O)Nc1nc(C)c(-c2csc(Nc3ccccc3)n2)s1` the growth was 12.3%. `CCCCCc1ccc(S(=O)(=O)Nc2cc(-c3csc(N)n3)ccc2OC)cc1` showed a growth of 66.1%. Work on `Cc1ccc(CSC2=C(Cl)CN(c3ccc(Cl)cc3)C2=O)cc1` yielded a growth of 79.1%. With `Nc1cc(C(=O)N/N=C\c2ccc(OC(F)F)c(OC3CCCC3)c2)nn1CC(O)c1ccccc1` (stereo not given) the growth was 89%. Compound `Cn1cc(-c2nc(N)nnc2-c2c[nH]c3ccc(Br)cc23)c2cc(F)ccc21` has a growth of 47.4%. With `COc1cc(C(=O)c2cc(C(C)=O)c3ccc(C)cn23)cc(OC)c1OC` the growth was 14.8%. For `O=C1C(N2CCN(c3ccccc3)CC2)=C(Cl)C(=O)c2ncccc21`, the growth was -44.7% (active). `CNc1sc(S(=O)(=O)NC)nc1S(=O)(=O)c1ccc(C)cc1` showed a growth of 87.6%. With `CCCCSC1=C(Cl)CN(c2ccccc2)C1=O` the growth was 51.5%. With `O=C1Nc2cc(Cl)ccc2/C1=C\c1ccc(OCc2ccccc2)cc1` the growth was 61.6%. In the case of `CC(C)=CCC[C@](C)(O)[C@H]1CC[C@]2(C)[C@@H]1CC[C@@H]1[C@@]3(C)CC[C@H](N)C(C)(C)[C@@H]3CC[C@]12C`, the growth is reported as 3.07% (active). In the case of `CCCCCCNC(=O)Oc1ccc(/C(=C(/C)c2ccc(Cl)cc2)c2ccc(OCCN3CCCCCC3)cc2)cc1`, the growth is reported as 15.7%. Compound `C=C(C)[C@@H]1CC[C@]2(C(=O)O)CC[C@]3(C)[C@H](CC[C@@H]4[C@@]5(C)C/C(=C/c6ccccn6)C(=O)C(C)(C)[C@@H]5CC[C@]43C)[C@@H]12` has a growth of 18.7%. `CC(=O)c1cc(C(=O)N2c3ccccc3Sc3ccccc32)n2c1ccc1ccccc12` showed a growth of 30.5%. `O=C(COc1ccc(/C=C2\C(=O)Nc3ccc(F)cc32)cc1)Nc1ccccc1` was tested, and the growth was 89.8%. Work on `Cn1c(SCC(=O)c2ccc(F)cc2)nc2ccccc2c1=O` yielded a growth of 72.7%.
